VACV mCherry inh: inhibitors of vaccinia virus infection (mCherry reporter signal) | Vaccinia virus mCherry reporter infection, fluorescence | Potency, µM (highest dose often 36.5 µM), inactives show top-dose activity change, negative = inhibition, most hits filed as inhibitors | actives 0.63% (n = 310,000) | AID 720579; calls by dose curve; tested in A549 cells; further: nearly all actives have a fitted effect of over 35% in size
VACV Venus inh: vaccinia inhibition (Venus reporter); Potency, µM (titrated, usually from 36.5 µM), for inactives: top-dose activity change, negative = inhibition, hits mostly inhibitors; actives 0.46% (n = 330,000); Vaccinia virus Venus reporter expression, fluorescence; calls by dose curve; tested in A549 cells; further: nearly all actives have a fitted effect of over 30% in size
HCV inhibitor: HCV inhibition; Huh7.5.1 HCVcc-Cre infection, luciferase reporter, 44 h; Potency, µM (highest dose often 41.8 µM), without a hit: at the top dose activity change, negative = inhibition, actives largely listed as inhibitors; actives 3.4% (n = 340,000); active means well fitted inhibition curve with a large enough effect; inconclusive means small, poorly fitted or top-dose-only effect, or another doubt; inactive means no such curve, though single readings can be large or run the other way
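Antiviral activity was scored by luciferase reporter output from cells infected with HCVcc-Cre (~0.5 moi) in presence of compound, 44 h infection period, cells seeded 1,000/well 4 h prior.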
An asterisk follows results filed as active; i = inactive; ? = inconclusive; nt = not tested or not shown; [ ] = another dose, or the depositor's remark. An excerpt weighted towards active compounds, which were near 3.3% of everything screened. On the % scale 0 is the no-effect control and ±100 the full control effect; potency means the concentration at half of the fitted maximal effect.

SMILES	VACV mCherry inh	VACV Venus inh	HCV inhibitor
CCCCN(CCCC)c1nc2ccccc2nc1C(C#N)C(=O)NCCCOC (stereo not drawn)	nt	4%	6%
COc1ccc2sc(-c3ccc(N(C)C)cc3)c(C#CCCO)c2c1	?	?	1.4µM*
CN1CCN(c2ccccc2NC(=O)c2ccc(-c3cccc([N+](=O)[O-])c3)o2)CC1	i	?	5.6µM*
O=C(c1ccc2c(c1)OCO2)C1CCCN(Cc2ccc(F)c(F)c2)C1 (stereo not drawn)	-10%	-13%	-28%
CCN=C1S/C(=C\c2ccc(N3CCOCC3)cc2C)C(=O)N1CC	-17%	-4%	34%
Cc1cc(C)n(-c2ccc(C(=O)OCC(=O)Nc3cc(Cl)ccc3[N+](=O)[O-])cc2)n1	-10%	-14%	17%
O=C(O)/C=C/c1ccc(Cn2ccnc2)cc1	-5%	-9%	-10%
Cc1cc(Nc2cccc(F)c2)nc(N2CCOCC2)n1	nt	nt	3.5µM*
Cc1cc(N2CCCCC2)n2ncc(-c3ccc(Cl)cc3)c2n1	nt	nt	-31%
Cc1ccc(C)c(NC(=O)CN2C(=O)COc3ccc(S(=O)(=O)N4CCCC4)cc32)c1	-3%	-10%	1%
CCc1nnc(NC(=O)CSc2nc3c([nH]c4ccccc43)c(=O)n2-c2ccc(OC)cc2)s1	-11%	-11%	nt
COc1ccc(S(=O)(=O)N2CCCCC2)cc1NC(=O)c1ccc([N+](=O)[O-])o1	i	-19%	10µM*
Cc1cnc(C)c(-c2ccc(F)c3c2OC(CNC(=O)/C=C/c2cccs2)C3)n1 (stereo not drawn)	-6%	-12%	nt
Cc1nc(NCc2ccccn2)c2ccccc2n1	?	-30%	10µM*
CC(=O)Oc1c(C)cc(O)c2ccccc12	nt	nt	10µM*
Cc1ccnc(NC(=O)c2cccc(S(=O)(=O)N3CCN(c4ccc(F)cc4)CC3)c2)c1	-28%	-23%	10µM*
COc1ccc(CC(=O)Nc2cccc(S(=O)(=O)N3CCCC3)c2)cc1OC	nt	nt	4.5µM*
CCN(C(=O)c1ccc(S(=O)(=O)N2CCCC2)cc1)C1CCS(=O)(=O)C1 (stereo not drawn)	i	-13%	7%
Cc1ccc(C23CC4CC(CC(CC(=O)NC(C)(C)CO)(C4)C2)C3)cc1	nt	nt	-19%
Cc1ccc(-c2csc3ncnc(N4CCN(c5ccccc5O)CC4)c23)cc1	?	-5%	?
O=C1S/C(=C\c2ccc(N3CCOCC3)o2)C(=O)N1c1ccccc1	10%	46%	32µM*
Cc1ccc(-c2csc(NC(=O)C[n+]3cc(-c4ccccc4)n4c3CCC4)n2)cc1	-17%	?	2µM*
c1ccc(-c2nnc(SCc3nc4ccccc4[nH]3)n2Cc2ccco2)cc1	nt	nt	-8%
CCCCc1ccc(C2C3=C(CC(C)(C)CC3=O)NC3=C2C(=O)c2ccccc23)cc1 (stereo not drawn)	-30%	?	13µM*
O=C1CCCC2=C1C(c1cccc(O)c1)C1=C(N2)c2ccccc2C1=O (stereo not drawn)	-3%	-13%	-26%
SMILES	VACV mCherry inh	VACV Venus inh	HCV inhibitor
N#CC1=C(N)n2c(s/c(=C\c3ccco3)c2=O)=C(C#N)C1c1ccco1 (stereo not drawn)	nt	nt	5%
Cc1ccc(F)cc1CNC(=O)c1sc2ncnc(NCC3CCCO3)c2c1C (stereo not drawn)	i	-18%	nt
Cc1ccc(-c2cc(C(F)F)nc(NCc3cccnc3)n2)cc1	-18%	?	6.3µM*
O=C(Nc1cccc(Cl)c1)c1csc(COCCO)n1	-19%	-6%	nt
Cc1cnc(C)c(-c2ccc(F)c3c2OC(CNC(=O)Cc2c(C)[nH]c4ccccc24)C3)n1 (stereo not drawn)	-13%	-2%	nt
C=CC[C@H](CC(=O)N(CCO)Cc1ccccc1)C(=O)NC[C@H](OC(=O)[C@@H](CC=C)Cc1ccc(F)cc1)c1ccccc1	?	11µM*	?
Clc1ccc2[nH]c3c(N4CCC5(CC4)OCCO5)ncnc3c2c1	8.9µM*	8.9µM*	13µM*
COC(=O)C1=C(C(=O)OC)[C@]2([C@@H]3CCCCN[C@@H](Cc4ccccc4)C(=O)N3Cc3ccccc3)C=C[C@H]1O2	i	-20%	7.9µM*
O=C(NCC1CCCO1)/C(=C\c1cccc([N+](=O)[O-])c1)NC(=O)c1ccccc1 (stereo not drawn)	-10%	-5%	5%
CC(=O)N1CCSc2ccc(S(=O)(=O)NCCc3ccc(Cl)cc3)cc21	-18%[7.34 µM]	-2%[7.34 µM]	11µM*
COc1ccc(-c2sc3ccc(OC)cc3c2C#CCCO)cc1	0%	?	?
COc1ccc([N+](=O)[O-])c(S(=O)(=O)c2ccc(Cl)cc2)n1	?	10µM*	?
COc1cc(N/N=C(\C)c2ccc(N)cc2)nc(-c2ccccc2)n1	nt	nt	11µM*
O=[N+]([O-])c1cc(S(=O)(=O)N2CCCC2)ccc1O	-11%	-9%	13%
COc1cc(-c2noc(C)c2C#CCCN2C(=O)c3ccccc3C2=O)cc(OC)c1OC	-15%	-7%	nt
O=C(NCCC1=CCCCC1)c1ccc2c(c1)N(Cc1ccc(F)cc1)C(=O)c1ccccc1S2(=O)=O	-4%	-16%	nt
O=C(Nc1cc2ccc(O)cc2oc1=O)c1ccccc1	-10%	-8%	nt
C=C1C=C(C(F)F)n2ncc(C(=O)N3CCCCC3)c2N1	-1%	-11%	nt
Cc1c(C(=O)NCCc2ccc(Cl)cc2)sc2nc3n(c(=O)c12)CCCC3	-20%	-6%	nt
CC(C)CC(OC(=O)c1nsc(Cl)c1Cl)C(=O)NCC1CCCO1 (stereo not drawn)	-1%	0%	13%
NS(=O)(=O)c1ccc(CNC(=O)/C=C/c2ccccc2)cc1	-4%	6%	22%
Cc1ccc(-n2nc3c(=O)n(CCCC(=O)NCc4ccc(Cl)cc4)nc(C)c3c2C)cc1	nt	nt	26%
CS(=O)(=O)Nc1cccc(-c2nccc(-n3ccnc3)n2)c1	6%	11%	nt
CNc1ccc(C(=O)CC(O)CCC(C)C2OC(=O)CC(O)CC(=O)CC(O)CC(O)CC(O)CC(O)CC3(O)CC(O)C(C(=O)OC)C(CC(O[C@@H]4O[C@H](C)[C@@H](O)[C@H](N)[C@@H]4O)/C=C/C=C/C=C/C=C/C=C/C=C/C=C/C2C)O3)cc1 (stereo partly drawn)	-17%	-12%	nt
CN(CC(=O)Nc1ccc(Cl)c(C(F)(F)F)c1)C(=O)c1ccc(S(=O)(=O)N2CCOCC2)cc1	nt	nt	-8%
SMILES	VACV mCherry inh	VACV Venus inh	HCV inhibitor
CC1CN(C(=S)SCCN2C(=O)CCC2=O)CC(C)O1 (stereo not drawn)	-15%	-11%	25%
O=C(CCC(=O)Nc1ccccc1)N/N=C/c1cccnc1	nt	nt	5%
Cc1nn(CC(=O)N/N=C/c2cccs2)c(C)c1[N+](=O)[O-]	-9%	-9%	4%
CC1CCc2cc(F)ccc2N1C(=O)c1cccnc1 (stereo not drawn)	-12%	-14%	8%
COCCCNc1cc(C)nc2ccccc12	-9%	-2%	6%
CCCn1nc(NC(=O)c2cccs2)c2cc3cc(C)ccc3nc21	-21%[7.34 µM]	-24%[7.34 µM]	22µM*
Cc1ccc(C)c(NC(=S)NC(NC(=O)N(C)C)C(Cl)(Cl)Cl)c1 (stereo not drawn)	-16%	-14%	1%
CCSc1ccc2c(c1)N(CCCN1CCN(C)CC1)c1ccccc1S2	-21%	?	?
Cc1noc(C(=O)N2CCN(Cc3ccc4c(c3)OCO4)CC2)c1Cl	-6%	-10%	6%
CCC1CN(CCNC(=O)c2cc3ccccc3oc2=O)Cc2cc(OC)ccc2O1 (stereo not drawn)	-6%	-2%	nt
CCOc1cc(/C=C2\SC(=N)N(c3nccs3)C2=O)ccc1OCCN1CCOCC1	11µM*	?	-11%
Cc1cccc(CN2CCN(c3ccc(Cl)cc3)CC2)c1	-8%	-5%	-13%
COCC(=O)N1CCC(Oc2ccc(C(=O)NCCCC3CCCC3)cc2)CC1	-12%	-29%	?
Cc1ccc(Cn2ncc3c(N4CCN(Cc5ccc(Cl)cc5)CC4)ncnc32)cc1	-27%	-18%	4.5µM*
